According to PubChem BioAssay AID1259354 (Paczesny and Yang Labs, IUPUI and University of Michigan, 2018):
Values joined by “and” are separate entries in the source; they are usually repeats but may differ in a detail not shown here. Identical values can stand only once. Hit rate of the full screen: of about 78,000 compounds, about 1,800 (2.3%) were called active. Roughly 27% stayed inconclusive and do not appear here. No stated cut-off is given here; in the data, active means inhibition above about 30%; inconclusive means mostly about 10% to 28%; inactive means weaker than that. For the sample, actives were picked, then their nearest neighbours and some compounds at random.

Target: Interleukin-1 receptor-like 1 (Homo sapiens) (UniProt Q01638)
Assay: blocks human ST2 binding to IL-33, primary screen, biochemical, AlphaLISA (AID 1259354)
Settings: AlphaLISA ST2-Fc/biotin-IL-33 interaction, 1 h; at 17 µM, active compounds read high

Sequence of Interleukin-1 receptor-like 1 (Homo sapiens) (Q01638 whole entry, looked up): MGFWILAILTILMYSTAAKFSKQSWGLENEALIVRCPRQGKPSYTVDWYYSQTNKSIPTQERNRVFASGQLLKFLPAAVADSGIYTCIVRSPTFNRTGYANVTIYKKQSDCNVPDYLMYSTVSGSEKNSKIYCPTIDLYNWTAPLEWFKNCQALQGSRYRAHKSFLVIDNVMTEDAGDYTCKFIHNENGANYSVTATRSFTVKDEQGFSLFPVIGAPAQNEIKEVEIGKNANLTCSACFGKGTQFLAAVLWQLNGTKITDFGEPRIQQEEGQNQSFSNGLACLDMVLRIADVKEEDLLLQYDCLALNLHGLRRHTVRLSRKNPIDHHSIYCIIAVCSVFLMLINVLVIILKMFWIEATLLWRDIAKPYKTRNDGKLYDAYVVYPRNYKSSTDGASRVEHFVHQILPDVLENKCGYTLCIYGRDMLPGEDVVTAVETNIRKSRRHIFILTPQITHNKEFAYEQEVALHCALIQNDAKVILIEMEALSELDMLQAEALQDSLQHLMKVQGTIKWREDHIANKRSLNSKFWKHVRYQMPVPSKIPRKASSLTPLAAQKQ

Row | Structure (SMILES) | inhibition
1 | O=[N+]([O-])c1ccc(CN2CCN(Cc3ccccc3)CC2)s1 | inactive
2 | Cc1nc(-c2cccc(NC(=O)C3CCN(c4ccccc4)C3=O)c2)no1 (stereo not drawn) | 37% (active)
3 | CCOC(=O)c1c(C)[nH]c(C(=O)NC(C)c2cnn(-c3ccccc3C)c2C)c1C (stereo not drawn) | inactive
4 | CN1CCN(C(=O)c2ccnc(-c3cc(N)nc4[nH]ccc34)c2)CC1 | 30% (active)
5 | O=S(=O)(c1ccccc1)N1CCN(c2cc(-c3ccc(F)cc3)ncn2)CC1 | inactive
6 | O=C1CN(C(=O)c2nn(CCCc3ccccc3)c3c2CN(Cc2cccnc2)CC3)CCN1 | inactive
7 | O=C(CN1CCCN(Cc2ccccc2)S1(=O)=O)NCCc1ccccc1 | inactive
8 | O=S(=O)(Nc1ccccc1Br)c1ccccc1 | inactive
9 | COc1ccc(Nc2nc(Nc3ccc(OC)cc3)nc(N3CCNCC3)n2)cc1 | 31% (active)
10 | O=C1N=C(N2CCOCC2)S/C1=C/c1ccc(F)cc1 | inactive
11 | CCc1ccc(CNC(=O)c2cc3cc4ccc(OC)cc4nc3o2)cc1 | inactive
12 | Cc1ccc2ncc(NC(=O)c3cccs3)c(=O)n2c1 | 83% (active)
13 | COc1ccc(-c2cc(C(F)(F)F)nc(NCc3cccnc3)n2)cc1 | inactive
14 | O=C(Nc1cccc([N+](=O)[O-])c1)c1cccc(Cl)c1Cl | inactive
15 | O=[N+]([O-])c1ccccc1S(=O)(=O)Nc1cccc2cccnc12 | 33% (active)
16 | CC1CCN(S(=O)(=O)c2ccc(Cl)c(S(=O)(=O)N3CCC(C)CC3)c2)CC1 | inactive
17 | CC(C)CN(CC(C)C)S(=O)(=O)c1ccc(C(=O)Nc2sc3c(c2C#N)CCC3)cc1 | inactive
18 | CC(C)c1ccc(Nc2c(-c3cccs3)nc3cnccn23)cc1 | inactive
19 | CCc1nc(C)ccc1OCC(=O)N1CCC2(CN(C)C(=O)O2)C1 (stereo not drawn) | 30% (active)
20 | CCOc1ccc(Sc2cc(C(=O)NC3CC3)c3ccccc3n2)cc1 | inactive
21 | O=C(NC[C@H]1O[C@@H](CO)[C@@H](O)[C@H]1N1CCc2ccccc2C1)Nc1ccccc1 | inactive
22 | Cc1nc(CC(=O)NCCc2csc(-c3cccnc3)n2)cs1 | inactive
23 | CC(=O)Nc1ccc(S(=O)(=O)NCCNc2ccc([N+](=O)[O-])cc2Cl)cc1 | inactive
24 | Cc1ccccc1-c1cc(O)c2c(c1)CN(C(=O)C1C=CCN1)CCO2 (stereo not drawn) | inactive
25 | COc1ccc(S(=O)(=O)Nc2c(C)n(C)n(-c3ccccc3)c2=O)cc1 | inactive
26 | O=C(Nc1cccc(OCc2cc(=O)n3cc(Cl)ccc3n2)c1)c1cccs1 | inactive
27 | CCC(C(=O)NCc1ccccc1Cl)c1ccccc1 (stereo not drawn) | inactive

Row | Structure (SMILES) | inhibition
28 | CCCc1n[nH]c(=O)n1-c1ccccc1Cl | inactive
29 | O=C(O)c1ccc(O)c(C=Nc2ccc3oc(-c4ccccc4)nc3c2)c1 | inactive
30 | COc1ccc(-c2cnc(N)cn2)cc1C | inactive
31 | CC1CCN(c2ccc(C(=O)O)cc2[N+](=O)[O-])CC1 | inactive
32 | COc1ccc(S(=O)(=O)NC(c2ccccc2)c2ccccc2)cc1 | inactive
33 | O=C(c1ccccc1F)N1CCc2c(c(C(=O)N3CCOCC3)nn2CCCc2ccccc2)C1 | inactive
34 | CCOc1ccc2[nH]c(C(=O)O)c(CCN)c2c1 | inactive
35 | COc1ccc(Cl)cc1NC(=O)c1nn(-c2ccc(Cl)cc2)c(=O)c2ccccc12 | inactive
36 | CCOc1ccc(Br)c(/C=C2\C(=O)Nc3ccc(Br)cc32)c1 | 60% (active)
37 | COc1ccc(C2=NN3COc4ccc(Cl)cc4C3C2)cc1 (stereo not drawn) | inactive
38 | Cn1c(=O)c2c(nc(Cl)n2CC(=O)NC(C)(C)C)n(C)c1=O | inactive
39 | COc1cccc(-c2c(C#N)c(N)n3c(nc4ccccc43)c2C#N)c1 | inactive
40 | COc1ccc(C2=NN(C(C)=O)C(c3cc(OC)ccc3OC)C2)cc1 (stereo not drawn) | inactive
41 | N/C(=N/OC(=O)c1ccc2c(c1)OCO2)c1ccc(Cl)cc1 | inactive
42 | C=CCNC(=O)c1cc2c(=O)n3cccc(C)c3nc2n1C | inactive
43 | COc1cccc(N2CCN(Cc3cccs3)CC2)c1 | inactive
44 | CC1CCc2nc(NC(=O)c3ccc(S(=O)(=O)N4CCc5ccccc54)cc3)sc2C1 (stereo not drawn) | 30% (active)
45 | COc1c(F)ccc(-c2nc(C(C)C)nn2-c2ccccn2)c1F | inactive
46 | CN(C)CCCNc1c2c(c(C#N)c3nc4ccccc4n13)CCC2 | 51% (active)
47 | CCOC(=O)c1sc2nc3n(c(=O)c2c1C)N=C(c1ccccc1)CS3 | inactive
48 | COc1ccc(Br)cc1C(=O)Nc1cccc(Cl)c1 | inactive
49 | Cc1ccncc1C(=O)N1CCC(=O)N(CC2CC2)C(C(C)C)C1 (stereo not drawn) | inactive
50 | CNc1nc2c(C)cccn2c(=O)c1C=Nc1ccc(OC)cc1 | 98% (active)
51 | COc1ccc(-c2csc(=Nc3ccccc3)n2C)cc1 | 59% (active) and 52% (active)
52 | C=CCn1c(=O)c2c(nc3n2CCN3c2ccc(C)cc2)n(C)c1=O | inactive
53 | Clc1ccc(-c2csc(Nc3ncccn3)n2)cc1 | inactive
